Paper PMC5540273 (PLoS ONE, 2017)

Key:
Details in all cases: concentration: 1 μM, replicates: in singlicate; n = 1
PRKCI = test system: PRKCI
PRKCQ = test system: PRKCQ
PRKD1 = test system: PRKD1
PRKD2 = test system: PRKD2
PRKD3 = test system: PRKD3
PRKG1 = test system: PRKG1
PRKG2 = test system: PRKG2
PRKR = test system: T1, PRKR
T1 construct: gene EIF2AK2

PRKX = test system: PRKX
PRP4 = test system: PRP4
PYK2 = test system: T2, PYK2
T2 construct: gene PTK2B

QSK = test system: QSK
RAF1 = test system: RAF1
RET = test system: RET
RIOK1 = test system: RIOK1
RIOK2 = test system: RIOK2
RIOK3 = test system: RIOK3
RIPK1 = test system: RIPK1
RIPK2 = test system: RIPK2
RIPK4 = test system: RIPK4
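Note: KINOMEscan kinase panel screen.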

SMILES | %Inh (PRKCI) [%] | %Inh (PRKCQ) [%] | %Inh (PRKD1) [%] | %Inh (PRKD2) [%] | %Inh (PRKD3) [%] | %Inh (PRKG1) [%] | %Inh (PRKG2) [%] | %Inh (PRKR) [%] | %Inh (PRKX) [%] | %Inh (PRP4) [%] | %Inh (PYK2) [%] | %Inh (QSK) [%] | %Inh (RAF1) [%] | %Inh (RET) [%] | %Inh (RIOK1) [%] | %Inh (RIOK2) [%] | %Inh (RIOK3) [%] | %Inh (RIPK1) [%] | %Inh (RIPK2) [%] | %Inh (RIPK4) [%]
Fc1ccc(-c2ncn(CCCN3CCOCC3)c2-c2ccccn2)cc1 [SB-211742] | 100 | 0 | 0 | 31 | 0 | 0 | 1 | 12 | 0 | 44 | 0 | 0 | 29 | 7 | 27 | 0 | 41 | 0 | 0 | 0
O=c1cc(N2CCOCC2)nc2n(Cc3cccc(Cl)c3Cl)c(C3CC3)nn12 [GSK2358994] | 4 | 0 | 13 | 0 | 17 | 14 | 0 | 0 | 0 | 0 | 0 | 0 | 0 | 8 | 13 | 25 | 37 | 0 | 0 | 16
Cc1nnc(-c2ccc3occ(-c4ccc(C(C)O)cc4)c3c2)o1 (stereo not shown) | 12 | 5 | 11 | 20 | 0 | 10 | 34 | 0 | 0 | 0 | 2 | 5 | 100 | 11 | 0 | 36 | 0 | 1 | 20 | 0
CN1c2ccc(NCc3ccc(F)cc3)cc2-c2c(cnn2C)S1(=O)=O | 29 | 12 | 13 | 1 | 0 | 0 | 7 | 0 | 0 | 33 | 0 | 10 | 1 | 0 | 10 | 0 | 0 | 3 | 0 | 0
COc1ccc(COc2cc(-n3cnc4ccccc43)sc2C(N)=O)cc1 [GSK1024304] | 0 | 32 | 0 | 24 | 3 | 0 | 0 | 0 | 10 | 11 | 0 | 0 | 4 | 26 | 0 | 80 | 0 | 4 | 0 | 0
Cl.Oc1cccc(Nc2ccnc3cc(-c4ccncc4)ccc23)c1 [GW494601] | 22 | 0 | 25 | 29 | 17 | 0 | 1 | 21 | 0 | 34 | 0 | 63 | 22 | 99.9 | 0 | 0 | 0 | 15 | 83 | 47
c1ccc(-c2n[nH]cc2-c2ccnc3ccccc23)nc1 [GW271431] | 0 | 0 | 1 | 14 | 38 | 0 | 8 | 0 | 0 | 5 | 9 | 0 | 2 | 0 | 58 | 11 | 26 | 20 | 23 | 2
Fc1ccc(-c2nn3c(OCC(F)(F)F)cccc3c2-c2ccncc2)cc1 [GW514784] | 25 | 12 | 27 | 7 | 0 | 14 | 7 | 0 | 3 | 34 | 1 | 0 | 8 | 0 | 39 | 0 | 5 | 0 | 43 | 0
C[C@@H](Oc1cc(-n2cnc3ccc(NC(=O)NC(C)(C)C)cc32)sc1C(N)=O)c1ccccc1Cl [GSK346294] | 0 | 15 | 2 | 14 | 24 | 3 | 15 | 0 | 21 | 43 | 0 | 0 | 0 | 24 | 56 | 0 | 34 | 21 | 14 | 4
O=C(NOCC1CC1)c1ccc(F)c(F)c1Nc1ccc(I)cc1Cl | 0 | 0 | 8 | 0 | 0 | 0 | 0 | 0 | 0 | 0 | 0 | 0 | 0 | 17 | 7 | 0 | 0 | 0 | 0 | 100
Nc1nc(-c2ccc3c(N)n[nH]c3c2)cc(N2CCCC2)n1 [GSK2227430] | 0 | 18 | 0 | 0 | 13 | 0 | 75 | 0 | 1 | 46 | 20 | 0 | 0 | 0 | 48 | 2 | 56 | 0 | 0 | 11
